Results from PubChem BioAssay.
Unmarked numbers belong to inactive results. The rule behind the calls is not given here.

tested on: Aerobactin synthetase IucA (Klebsiella pneumoniae hvKP1); assay: Biochemical IucA enzyme inhibition primary screen of the Spectrum library (AID 1346200); conditions: malachite green pyrophosphate, A620, at 8 µM, active compounds read low;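 note: 100% = wells without compound and 0% = wells lacking enzyme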

In order of falling activity remaining:
1. Cc1c(N(C)C)c(=O)n(-c2ccccc2)n1C  123%
2. CC(=O)OCC(CCn1cnc2cnc(N)nc21)COC(C)=O  121%
3. C=CC(C1=CC(=O)C(OC)=CC1=O)c1ccc(O)cc1 (stereo unspecified)  120%
4. Oc1c(Cl)cc(Cl)c(Cl)c1Cc1c(O)c(Cl)cc(Cl)c1Cl  118%
5. C[C@H]1[C@H](C)CC[C@]2(CO)CC[C@]3(C)C(=CCC4[C@@]5(C)CC[C@H](O)C(C)(C)C5CC[C@]43C)[C@H]12 (stereo partly specified)  117%
6. COc1cnc(NS(=O)(=O)c2ccc(N)cc2)nc1  113%
7. O=C(O)c1ccc(S(=O)(=O)N(Cl)Cl)cc1  113%
8. O=C(O)CN1C(=O)c2cccc3cccc(c23)C1=O  111%
9. CC1(C)S[C@@H]2C(N3C(=O)[C@@H](c4ccccc4)NC3(C)C)C(=O)N2[C@H]1C(=O)O (stereo partly specified)  108%
10. CN1C2CC3C[C@H]1C(O3)C2O (stereo partly specified)  108%
11. CC1(C)CCCC2(C)C3C1[C@@H](O)C2(C)C[C@H]3O (stereo partly specified)  105%
12. COc1cc(O)cc(OC)c1OC  104%
13. C[C@H](CCC(=O)O)[C@H]1CCC2C3C(CC[C@@]21C)[C@@]1(C)CC[C@@H](O)C[C@H]1C[C@H]3O (stereo partly specified)  101%
14. Cc1cc(O)c2c(c1O)C(=O)c1c(O)cc(C)c(O)c1C2=O  100%
15. C=CCSC[C@@H](N)C(=O)O  98.6%
16. COc1cc(O)c(C(=O)/C=C/c2ccc(O)c(OC)c2)c(OC)c1  77.4%
